Compound activity: PubChem, National Center for Advancing Translational Sciences (NCATS)
HEK293 tox: Cytotoxic Profiling in HEK 293 Cell Line of Diverse Libraries Using Quantitative High-Throughput Screening; 94,000 compounds, 6.6% hits; HEK 293 viability, ATP luminescence (CellTiter-Glo), 48-72 h; Potency, µM (titrated, usually from 115 µM), hits mostly inhibitors; note: nearly all actives have a fitted effect of over 60% in size
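Luminescence from cellular ATP, measured with CellTiter-Glo, indicates HEK 293 viability. Cells plated at 250 cells/well are treated with compound for 48 or 72 hr at 37 degree Celsius before reagent addition.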
NIH3T3 tox: Cytotoxic Profiling in NIH 3T3 Cell Line of Diverse Libraries Using Quantitative High-Throughput Screening | NIH 3T3 viability, CellTiter-Glo ATP luminescence, 48-72 h | 94,000 compounds, 4.3% hits | AID 1345082, 2018 | Potency, µM (series often up to 96.7 µM), most hits filed as inhibitors; note: nearly all actives have a fitted effect of over 55% in size
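Mouse fibroblast NIH 3T3 cells, 400 per well, received compound via pintool and were incubated for 48 or 72 hr prior to CellTiter-Glo ATP luminescence measurement.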
GPT2 inh: Primary qHTS assay for inhibitors of Glutamate pyruvate transaminase 2 (GPT2) | Potency, µM (top dose mostly 57.7 µM), usual class: inhibitors | 100,000 compounds, 0.25% hits | AID 1671188, 2021 | Recombinant GPT2, coupled pyruvate oxidase/HRP Amplex Red fluorescence | Alanine aminotransferase 2 (Homo sapiens), Q8TD30; note: nearly all actives have a fitted effect of over 60% in size
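Fluorescence read-out: pyruvate from GPT2 turnover coupled to pyruvate oxidase, HRP and Amplex Red (0.2mM ThPP, 0.2U/mL PO and HRP, 50uM Amplex final). Substrates 250uM a-KG, 2mM L-alanine; enzyme 10ng/uL; 30 min RT.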
Luciferase inh: Firefly luciferase inhibition profiling of diverse chemical library using quantitative high-throughput screening | Luciferin 4-monooxygenase (Photinus pyralis), P08659 | purified P. pyralis luciferase, luminescence, biochemical | Potency, µM (series often up to 115 µM), usual class: inhibitors | 76,000 compounds, 2.5% hits | AID 1347043, 2019; note: nearly all actives have a fitted effect of over 65% in size
Target sequence (P08659 whole entry, looked up): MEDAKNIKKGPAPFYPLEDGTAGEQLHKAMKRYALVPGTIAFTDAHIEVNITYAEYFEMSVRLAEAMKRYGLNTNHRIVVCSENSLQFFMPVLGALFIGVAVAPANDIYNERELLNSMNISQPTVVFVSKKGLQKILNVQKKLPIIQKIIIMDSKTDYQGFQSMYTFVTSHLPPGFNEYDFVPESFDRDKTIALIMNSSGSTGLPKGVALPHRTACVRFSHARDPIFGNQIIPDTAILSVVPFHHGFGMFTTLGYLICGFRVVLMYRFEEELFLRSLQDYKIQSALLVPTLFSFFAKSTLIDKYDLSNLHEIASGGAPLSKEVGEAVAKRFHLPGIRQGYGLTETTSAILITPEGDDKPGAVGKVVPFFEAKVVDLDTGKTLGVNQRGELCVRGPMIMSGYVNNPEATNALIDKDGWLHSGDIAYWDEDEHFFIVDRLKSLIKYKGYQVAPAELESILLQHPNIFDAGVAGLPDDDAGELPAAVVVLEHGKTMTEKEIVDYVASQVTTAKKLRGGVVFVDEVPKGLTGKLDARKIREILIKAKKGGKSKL
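Purified P. pyralis luciferase (10nM final) in 50mM Tris acetate pH 7.5, 10mM Mg acetate, 0.01% Tween-20, 0.05% BSA with 10uM D-luciferin and 10uM ATP. Compounds titrated qHTS. Luminescence imaged on CCD.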
NPR1 antag: Natriuretic polypeptide receptor (hNpr1) antagonism - Primary qHTS | Atrial natriuretic peptide receptor 1 (Homo sapiens), P16066 | HEK293 hNpr1 GloSensor cGMP, ANP-stimulated luminescence | Potency, µM (titrated, usually from 46.3 µM), most hits filed as inhibitors | 76,000 compounds, 1.6% hits; calls by dose curve; note: nearly all actives have a fitted effect of over 60% in size
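HEK293 cells stably expressing human Npr1 and cGMP GloSensor pGS-40F, loaded 2 h with 2% GloSensor reagent, given compound 30 min at room temperature. Luminescence read before and 20 min after 0.1 nM hNppA.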
NPR1 antag cnf: Natriuretic polypeptide receptor (hNpr1) antagonism - Confirmation. shares compounds with NPR1 antag. HEK293 hNpr1 cGMP GloSensor luminescence, ANP-stimulated. Potency, µM (titrated, usually from 57.6 µM), hits mostly inhibitors. 1,400 compounds, 76% hits. AID 1347044, 2019; calls by dose curve; note: nearly all actives have a fitted effect of over 70% in size
NPR2 antag: Natriuretic polypeptide receptor (hNpr2) antagonism - Subtype selectivity assay. AID 1347046, 2019. Potency, µM (highest dose often 57.6 µM), most hits filed as inhibitors. shares compounds with NPR1 antag. 1,400 compounds, 67% hits. HEK293 hNpr2 GloSensor cGMP luminescence, CNP-stimulated; calls by dose curve; note: nearly all actives have a fitted effect of over 70% in size
FLuc inh counter: Natriuretic polypeptide receptor (hNpr1) antagonism - Confirmation firefly luciferase (FLuc) inhibition counterscreen; shares compounds with NPR1 antag; purified FLuc enzyme, luminescence, Km substrate; Potency, µM (series often up to 57.6 µM), most hits filed as inhibitors; 1,400 compounds, 0.7% hits
GloSensor ctrl: Natriuretic polypeptide receptor (hNpr1) antagonism - Counterscreen GloSensor control cell line. shares compounds with NPR1 antag. 1,400 compounds, 69% hits. Potency, µM (doses to about 57.6 µM), actives largely listed as inhibitors. HEK293 GloSensor cGMP, SNP-stimulated, luminescence; calls by dose curve; note: nearly all actives have a fitted effect of over 70% in size
Of the large screens only hits and unclear results are named; the others gave an inactive call (follow-up assays come after a bar, where shown). In the library only some 10% were active in any assay of this set; here they are far more common. Unless noted, calls come from the whole dose curve; as a rule, active = well fitted curve in the direction sought with a large enough effect; inconclusive = small, poorly fitted or top-dose-only effect, or another doubt; inactive = no such curve, though single readings can be large; an effect the other way counts as inactive or inconclusive.

O=C(NCC(F)(F)F)C1CCN(Cc2ccccc2-c2ccccc2F)CC1	none (no result: GPT2 inh, Luciferase inh, NPR1 antag)
Cc1ccc(C(=O)N2[C@@H]3CC[C@H]2CC(NC(=O)c2ccncc2)C3)cc1 (stereo partly specified)	none
O=C1CC2(CCN(C(=O)C3CCN(C(=O)C4CC4)C3)CC2)Oc2ccccc2N1 (stereo unspecified)	none (no result: Luciferase inh, NPR1 antag)
NC(=O)Cc1c[nH]c2ncc(-c3ccccc3C(F)(F)F)cc12	HEK293 tox inconclusive, NPR1 antag inconclusive | NPR1 antag cnf 31µM | NPR2 antag inconclusive | FLuc inh counter inactive | GloSensor ctrl 35µM
CN(C)[S+](=O)([O-])c1ccc2c(c1)OCCN(Cc1ccc(F)cc1)C2	HEK293 tox inconclusive, NIH3T3 tox inconclusive
CCc1ccc(C(=O)N2CCC(Cc3nc(-c4cccc(OC)c4)no3)CC2)cc1	HEK293 tox 22µM, NIH3T3 tox 40µM, NPR1 antag 4µM | NPR1 antag cnf 9.7µM | NPR2 antag 14µM | FLuc inh counter inactive | GloSensor ctrl 12µM
O=C(NC1CC1)c1cc(-c2ccccc2F)cc2c1OCCN2Cc1cccnc1	HEK293 tox 100µM, NIH3T3 tox 89µM | NPR1 antag cnf inconclusive | NPR2 antag inconclusive | FLuc inh counter inactive | GloSensor ctrl inactive
Cc1cccc(N2CCN(C(=O)CC3CCCCN(Cc4ccccc4)C3=O)CC2)c1 (stereo unspecified)	HEK293 tox inconclusive, NIH3T3 tox inconclusive, NPR1 antag 13µM | NPR1 antag cnf 19µM | NPR2 antag 22µM | FLuc inh counter inactive | GloSensor ctrl 22µM
COc1ccc(CCC(=O)N2CCC3(CC2)CN(Cc2ccc(OC)cc2)C3=O)cc1	HEK293 tox inconclusive, NIH3T3 tox inconclusive, NPR1 antag inconclusive
CN1CCN(Cc2ccc(Nc3cnc4ccc(-c5ccccc5)nn34)cc2)CC1	HEK293 tox 25.1µM, NIH3T3 tox inconclusive, NPR1 antag 31.6µM | NPR1 antag cnf 31.4µM | NPR2 antag 31.4µM | FLuc inh counter inactive | GloSensor ctrl 22.2µM
CC(C)NC(=O)N1CCNc2cnc(Nc3cccc(C(F)(F)F)c3)nc2C1	HEK293 tox 35.5µM, NIH3T3 tox 39.8µM, NPR1 antag 12.6µM | NPR1 antag cnf 17.7µM | NPR2 antag 22.2µM | FLuc inh counter inactive | GloSensor ctrl 15.7µM
COc1ccc2nc3n(c2c1)[C@@H](CNCc1ccc2c(c1)OCO2)COC3	HEK293 tox inconclusive, NIH3T3 tox inconclusive, GPT2 inh inconclusive, NPR1 antag 32µM | NPR1 antag cnf 40µM | NPR2 antag 40µM | FLuc inh counter inactive | GloSensor ctrl 40µM
CNC(=O)c1cc2cc(-c3c(C)noc3C)nc(-c3cccc(OC)c3OC)c2o1	HEK293 tox inconclusive, NIH3T3 tox inconclusive
CCCNC1(Cc2cc(-c3ccccn3)on2)COC1	none
COc1cccc([S+](=O)([O-])N2CC(Oc3ccc(F)cc3F)C2)c1	none (no result: Luciferase inh, NPR1 antag)
Cc1noc(C2CC3(CCN(C(=O)c4cc5ccccc5[nH]4)CC3)CN2C)n1 (stereo unspecified)	GPT2 inh inconclusive
Cc1cc(=O)n(CC(=O)Nc2ccc(Cl)cc2F)c(N(C)Cc2ccccc2)n1	HEK293 tox inconclusive, NPR1 antag 13µM | NPR1 antag cnf 24µM | NPR2 antag inconclusive | FLuc inh counter inactive | GloSensor ctrl inconclusive
Cc1ccc(C(=O)N2CCC3(CC2)CC(N(Cc2ccccc2)C2CC2)CCO3)cc1F (stereo unspecified)	HEK293 tox 45µM, NIH3T3 tox inconclusive, NPR1 antag 11µM | NPR1 antag cnf 24µM | NPR2 antag inconclusive | FLuc inh counter inactive | GloSensor ctrl 27µM
CCOc1ccccc1C(=O)NC1CCN(c2cc(C(F)(F)F)nc(C)n2)CC1	HEK293 tox inconclusive, NIH3T3 tox inconclusive, NPR1 antag inconclusive | NPR1 antag cnf 24µM | NPR2 antag inconclusive | FLuc inh counter inactive | GloSensor ctrl 24µM
COCCN1Cc2ccc(NCc3ccccc3)nc2C(C)(C(=O)Nc2cccnc2)C1 (stereo unspecified)	HEK293 tox inconclusive, NIH3T3 tox inconclusive
CCN(CC1CCCO1)C(=O)c1ccc2nc(-c3ccc(F)cc3)cn2c1 (stereo unspecified)	HEK293 tox inconclusive, Luciferase inh inconclusive
COc1ccc2[nH]c3c(c2c1)CCN(C)C31CCN(C(=O)C2CC2)CC1	none
CN(Cc1cccnc1)c1nc2c(c(=O)[nH]1)CCN(Cc1ccc(Cl)cc1F)CC2	HEK293 tox inconclusive, NIH3T3 tox inconclusive, GPT2 inh inconclusive, NPR1 antag 11.2µM | NPR1 antag cnf 15.3µM | NPR2 antag 17.2µM | FLuc inh counter inactive | GloSensor ctrl 9.68µM
CN(C)c1cccc(-c2cnc(NC(=O)C3(c4ccccc4)CC3)c3c2CCO3)c1	HEK293 tox inconclusive, NIH3T3 tox inconclusive
CC(=O)N1CCN(C(=O)C2CCc3nnc(CNC(=O)NC(C)(C)C)n32)CC1 (stereo unspecified)	none (no result: Luciferase inh, NPR1 antag)
COc1ccc(-n2nc(C)c([C@@H]3C=C[C@@H](NS(=O)(=O)c4cccs4)C3)c2C)cc1	HEK293 tox inconclusive, NIH3T3 tox inconclusive, NPR1 antag inconclusive | NPR1 antag cnf inconclusive | NPR2 antag inconclusive | FLuc inh counter inactive | GloSensor ctrl 35.3µM
CS(=O)(=O)N1CCCN(Cc2cn[nH]c2-c2ccccc2)CCNC(=O)CC1c1ccccc1 (stereo unspecified)	none
CCn1c(C2CCCN(S(=O)(=O)c3cccc4nonc34)C2)nn(C)c1=O (stereo unspecified)	none
